Experimental data: PubChem BioAssay

Target: Voltage-gated potassium channel subunit beta-2 (Rattus norvegicus) (UniProt P62483)
Assay: KvBeta enzyme negative modulators, primary screen, biochemical, NADPH fluorescence (AID 622);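 also: slope of raw intensity against log time taken from 70 to 1610 s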
Conditions: recombinant KvBeta, 4-cyanobenzaldehyde reduction, at 10 µM, stronger effect = higher value;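 active = fluorescence slope higher than the sample average by over 3 SD (cut at about -0.22 in these data, passing the limit was not always enough); inactive = the rest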

Chain of Voltage-gated potassium channel subunit beta-2 (Rattus norvegicus) (P62483 whole entry, looked up): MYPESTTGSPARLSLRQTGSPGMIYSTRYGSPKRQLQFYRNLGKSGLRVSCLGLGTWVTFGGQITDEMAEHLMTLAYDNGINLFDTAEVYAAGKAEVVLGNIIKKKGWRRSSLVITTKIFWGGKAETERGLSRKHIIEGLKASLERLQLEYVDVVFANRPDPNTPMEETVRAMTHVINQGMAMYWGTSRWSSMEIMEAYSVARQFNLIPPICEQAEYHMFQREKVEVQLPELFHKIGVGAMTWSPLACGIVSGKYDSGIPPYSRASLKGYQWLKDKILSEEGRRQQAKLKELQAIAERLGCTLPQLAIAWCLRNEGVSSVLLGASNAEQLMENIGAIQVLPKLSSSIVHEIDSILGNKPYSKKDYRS

Fluorescence slope, inactive:
CN(C)S(=O)(=O)c1ccc(C(=O)N2CCCC2c2nc3ccccc3s2)cc1 (stereo unspecified) -0.524
CC1=C(C(=O)OC(C)C)C(C2CC=CCC2)NC(=O)N1 (stereo unspecified) -0.322
COc1ccc(OC)c(C2CC(=O)NC(SC)=C2C#N)c1 (stereo unspecified) -0.529
CC1(C(=O)NC2CCCCC2)CCC(=O)N1Cc1cccs1 (stereo unspecified) -0.594
NC(=O)c1c(NC(=O)Cc2cccs2)sc2c1CCC2 -0.483
CC(=O)Nc1cccc(NC(=O)C2CCCN2C(=O)Nc2ccc(C)cc2)c1 (stereo unspecified) -0.507
COc1ccc2[nH]c(=O)c(CN(CCO)S(=O)(=O)c3ccc4c(c3)OCCO4)cc2c1 -0.555
Cn1c(=O)c2c(nc(NCC3CCCO3)n2C)n(C)c1=O (stereo unspecified) -0.609
COc1cccc(-c2csc3nc[nH]c(=O)c23)c1 -0.426
COC(=O)Cn1c2ccccc2c2nc(C)sc21 -0.439
CCOC(=O)c1ccc(-n2c(C)nc3c(cnn3-c3ccccc3C)c2=O)cc1 -0.543
Cc1ccc(S(=O)(=O)C2(C(=O)Nc3cccnc3)CC2)cc1 -0.573
CC(=O)N1CCN(S(=O)(=O)c2ccc(S(=O)(=O)NC3CC3)cc2)CC1 -0.444
COc1ccc(CCNc2oc(-c3ccccc3OC)nc2C#N)cc1 -0.413
COc1ccc(-n2c(Cc3cccn3C)nnc2SCC(=O)Nc2cccc(Cl)c2)cc1 -0.609
COc1ccc(OC)c(-n2nnnc2SCC(=O)NCc2ccc3c(c2)OCO3)c1 -0.604
